From PubChem BioAssay (NCI)
Compounds without any hit were thinned out: in the full panel of roughly 79,000, 15% have a hit. Cut-off read from the data, not from the text of the source: active = growth inhibition above about 70%; inactive = the rest.

What was measured:
[1] = NCI Yeast Anticancer Drug Screen. Data for the rad50 strain (AID 155);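 note: 0% = growth of vehicle-only cultures of the same strain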; settings: S. cerevisiae rad50 strain growth inhibition; at 50.0 µM; stronger effect = higher value
Method in brief: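 Compounds were tested on a yeast strain with an engineered DNA damage repair alteration; the reported value is growth inhibition normalised to vehicle treatment.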

[2] = NCI Yeast Anticancer Drug Screen. Data for the mec2-1 strain (AID 157); settings: S. cerevisiae mec2-1 strain, at 50.0 µM, stronger effect = higher value
Method in brief: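 Cells of the genetically defined mec2-1 yeast strain are incubated with test compound. Inhibition of growth is calculated against vehicle-treated controls.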

[3] = NCI Yeast Anticancer Drug Screen. Data for the sgs1 mgt1 strain (AID 161);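 note: 0% = growth of cultures given vehicle only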; settings: S. cerevisiae sgs1 mgt1 strain, at 50.0 µM, stronger effect = higher value
Method in brief: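 Test agents were incubated with a DNA-repair-mutant yeast strain. Growth was then read and compared against vehicle-treated controls.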

[4] = NCI Yeast Anticancer Drug Screen. Data for the cln2 rad14 strain (AID 165);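 note: 0% = growth equal to vehicle treated cultures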; settings: S. cerevisiae cln2 rad14 strain, at 50.0 µM, stronger effect = higher value
Method in brief: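 The screen exposed genetically defined yeast (cln2 rad14) to test compounds and scored growth inhibition relative to vehicle-treated controls.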

[5] = NCI Yeast Anticancer Drug Screen. Data for the bub3 strain (AID 167); settings: S. cerevisiae bub3 mutant strain, at 50.0 µM, stronger effect = higher value
Method in brief: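 Growth of a checkpoint-deficient yeast mutant is measured after compound exposure. Values represent inhibition relative to vehicle.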

[6] = NCI Yeast Anticancer Drug Screen. Data for the mlh1 rad18 strain (AID 175); settings: S. cerevisiae mlh1 rad18 strain growth inhibition; at 50.0 µM; stronger effect = higher value
Method in brief: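 Compound-treated yeast growth, normalised to vehicle controls. Strain bears defined DNA repair mutations.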

Measured: growth inhibition

CC(=O)OCCC(C)Nc1ccnc2cc(Cl)ccc12 (stereo unspecified)
inactive: [1] -11.7% | [2] -7.45% | [3] 6.35% | [4] 13.2% | [5] -3.75% | [6] 12.2%

CCCCCCC(O)CC[C@H]1CCC[C@@H](C)N1 (stereo partly specified)
inactive: [1] 46% | [2] 26.3% | [3] 39.5% | [4] 38.9% | [5] 45.5% | [6] 38.5%

c1ccc([Si](c2ccccc2)(c2ccccc2)c2ccc(-c3ccc([Si](c4ccccc4)(c4ccccc4)c4ccccc4)cc3)cc2)cc1
inactive: [1] 1.1% | [2] -0.75% | [3] -8.3% | [4] -4.35% | [5] -0.05% | [6] -15.9%

Nc1nc(-c2ccc(Cl)c(Cl)c2)cc(-c2cc(-c3ccc(Cl)c(Cl)c3)nc(N)n2)n1
inactive: [1] 24.9% | [2] 2.55% | [3] 7.55% | [4] 21.6% | [5] 4.2% | [6] 11%

O=C(O)Cc1cc(Cl)ccc1Cl
inactive: [1] -4% | [2] 8.85% | [3] 8.7% | [4] -2.55% | [5] -1.2% | [6] -9.05%

CSc1cccc(NC(=S)NN/C(=N/S(=O)(=O)c2ccccc2)N2CCCC2)c1
inactive: [1] 6.3% | [2] -17.6% | [3] -1.35% | [4] 2.3% | [5] -2.9% | [6] -1.2%

CC(C)(c1ccccc1)c1ccc(Oc2ccc(C#N)c(C#N)c2)cc1
inactive: [1] -27.2% | [2] -7.6% | [3] -14% | [4] 3.3% | [5] -35.8% | [6] -21.6%

O=C(CCCCCCCCC(=O)NO)NO
inactive: [1] -10.8% | [2] 0.45% | [3] -2.9% | [4] 4% | [5] -2.95% | [6] -2.5%

O=C(Cc1ccccc1)NNC(=O)Nc1ccccc1
inactive: [1] 4% | [2] -3.6% | [3] 9.4% | [4] -26.6% | [5] 2.5% | [6] 1.05%

O=C(Cc1ccccc1)Nc1ccccc1
inactive: [1] 17.9% | [2] -21.1% | [3] 2.45% | [4] -0.3% | [5] -7.55% | [6] 17.9%

C/C(=N/NC(N)=S)c1ccc[nH]1
inactive: [1] -18.1% | [2] -14.2% | [3] -3.75% | [4] 20.9% | [5] -39% | [6] -10.4%

CCc1c[nH]c(C=O)c1CC
inactive: [1] 6.35% | [2] -14.1% | [3] -12.5% | [4] 11.4% | [5] -10.8% | [6] 18.6%

O=c1c(=[n+]2ccc(=C([O-])c3ccccc3)cc2)/c(=N/S(=O)(=O)c2ccccc2)c(=O)c2ccccc12
inactive: [1] 19.2% | [2] 33.1% | [3] 39.8% | [4] 7% | [5] 12.8% | [6] 26.4%

O=C(Nc1cccc(Cl)c1)OCc1ccccn1
inactive: [1] 37.6% | [2] 8.15% | [3] 6.9% | [4] -21.5% | [5] -0.95% | [6] 22.1%

O=C(O)c1cc(O)c(O)c(Cl)c1
inactive: [1] 10.3% | [2] 6.15% | [3] 4.1% | [4] -9% | [5] 6.6% | [6] 5.05%

CCCCCCCCCCCC(=O)OCC1OC(n2cc(F)c(=O)[nH]c2=O)C(N)C(OC(=O)CCCCCCCCCCC)C1O (stereo unspecified)
inactive: [1] -9% | [2] -34.9% | [3] -51.6% | [4] 4.2% | [5] -34.9% | [6] -45.5%

O=C(O)CS(=O)(=O)Cc1ccc(Cl)cc1Cl
inactive: [1] 15.6% | [2] 20.4% | [3] 24% | [4] 12.8% | [5] 25.1% | [6] 18.6%

CCCCCCNC(CC(N)=O)C(=O)O (stereo unspecified)
inactive: [1] -13.2% | [2] 3.85% | [3] 11.3% | [4] 2.45% | [5] -12.8% | [6] -26.2%

Cc1ccc(C2=NO[C@@H]3C(=O)N(c4ccc(Cc5ccc(N6C(=O)[C@H]7C(c8ccc(C)cc8)=NO[C@H]7C6=O)cc5)cc4)C(=O)[C@H]23)cc1
inactive: [1] -0.4% | [2] 30.1% | [3] 29.1% | [4] 32.4% | [5] 31.1% | [6] 20.1%

C=C(CCCC(C)OC(=O)NC(C)c1cccc2ccccc12)[Si](C)(C)C (stereo unspecified)
inactive: [1] -41.7% | [2] -20.1% | [3] -19.6% | [4] -6.6% | [5] 8.3% | [6] -26.4%

O=[N+]([O-])c1ccc(Oc2cccc3ccccc23)c([N+](=O)[O-])c1
inactive: [1] 4.75% | [2] 8.55% | [3] 18.5% | [4] -82.5% | [5] 29.1% | [6] 38.8%
